# Measured values published in PubChem BioAssay AID623888 (Vanderbilt Specialized Chemistry Center, 2012).
# Target: Metabotropic glutamate receptor 3 (Rattus norvegicus) (UniProt P31422)
# Assay: PubChem AID 623888
# Settings: HEK/GIRK rat mGlu3, thallium flux fluorescence, Schild, at 10 µM; % glutamate max: glutamate max response with compound, stronger effect = lower value; glutamate EC50 fold shift: stronger effect = higher value
# Chain of Metabotropic glutamate receptor 3 (Rattus norvegicus) (P31422 whole entry, looked up): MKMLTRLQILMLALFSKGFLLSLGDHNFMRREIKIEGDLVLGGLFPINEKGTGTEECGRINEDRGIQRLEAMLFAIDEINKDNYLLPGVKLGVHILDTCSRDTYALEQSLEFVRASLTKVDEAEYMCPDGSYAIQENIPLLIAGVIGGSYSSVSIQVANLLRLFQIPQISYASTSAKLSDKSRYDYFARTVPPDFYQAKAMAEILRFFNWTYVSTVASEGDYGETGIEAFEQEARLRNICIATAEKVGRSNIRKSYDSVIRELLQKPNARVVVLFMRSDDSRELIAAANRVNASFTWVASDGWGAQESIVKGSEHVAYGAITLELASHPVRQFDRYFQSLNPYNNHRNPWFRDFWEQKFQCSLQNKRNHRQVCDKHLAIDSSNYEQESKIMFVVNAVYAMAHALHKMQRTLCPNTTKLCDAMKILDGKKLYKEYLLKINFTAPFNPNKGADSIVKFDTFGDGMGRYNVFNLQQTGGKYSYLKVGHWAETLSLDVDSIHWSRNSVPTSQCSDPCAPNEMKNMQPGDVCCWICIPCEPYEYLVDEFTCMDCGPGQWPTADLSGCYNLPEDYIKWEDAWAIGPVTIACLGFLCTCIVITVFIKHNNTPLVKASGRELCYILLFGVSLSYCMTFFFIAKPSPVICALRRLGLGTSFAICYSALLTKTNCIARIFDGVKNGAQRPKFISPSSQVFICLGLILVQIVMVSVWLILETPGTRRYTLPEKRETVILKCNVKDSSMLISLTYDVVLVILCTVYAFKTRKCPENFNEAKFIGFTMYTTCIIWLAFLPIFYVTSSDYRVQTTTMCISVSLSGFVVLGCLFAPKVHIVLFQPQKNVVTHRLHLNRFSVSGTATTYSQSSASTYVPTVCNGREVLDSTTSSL
structure (smiles),measurement,value
COc1ccc(C#Cc2ccc(C(=O)N3CCC[C@@H](CO)C3)cc2)cc1,% glutamate max,24.5%
same,glutamate EC50 fold shift,8.96
